# From PubChem
# A selection: hits, their analogues and other compounds. The true share with any hit is near 1.8%.
# Sa RN4220 lethal = growth inhibition of S. aureus RN4220, primary screen, OD600; 16 h; inhibition, % (concentration not given with the values); 330,000 compounds, 0.33% hits; AID 1259311, 2017; in the data active means inhibition above about 85%;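 further: plate controls were untreated cells for no effect and reference antibiotic for full effect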
# Sa ugtP lethal = growth inhibition of ugtP-null S. aureus, primary screen, RN4220 ugtP deletion, OD600; 16 h; growth inhibition, % (test concentration not listed); 330,000 compounds, 0.54% hits; AID 1259309, 2017; in the data active means growth inhibition above about 68%;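 further: plate controls were untreated wells for no effect and antibiotic for full effect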
# PrPC TRFRET = inhibitors of human cell surface prion protein PrPC, primary screen, cell-based, TR-FRET; Major prion protein (Homo sapiens), P04156; TR-FRET read-out; inhibition, % at 13.8 µM; 370,000 compounds, 0.43% hits; in the data active means inhibition above about 24%; further: 0% = median of the test wells and 100% = reference compound wells
# PfHsp40 rescue = rescue of yeast from PfHsp40 toxicity, primary screen, S. cerevisiae, ATP luminescence | AID 504582, 2011 | growth rescue, % at 12.5 µM | S. cerevisiae expressing PfHsp40, growth rescue | 340,000 compounds, 0.68% hits; in the data active means growth rescue above about 28%, passing the limit was not always enough;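 further: yeast W303a lacking pdr1 and pdr3 grown in galactose medium; growth measured after three days at 30 °C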
# DUSP3 inh = VHR1 phosphatase inhibitors, primary screen, biochemical, absorbance, uHTS; AID 1654, 2009; inhibition, % at 13.3 µM; Dual specificity protein phosphatase 3 (Homo sapiens), P51452; recombinant VHR phosphatase, pNPP absorbance; 290,000 compounds, 0.52% hits; in the data active means inhibition above about 50%
# PrPC confirm = confirmation of inhibitors of cell surface human prion protein, confirmation, cell-based, TR-FRET. shares compounds with PrPC TRFRET. cell surface PrPC level. inhibition, % at 13.8 µM. 1,500 compounds, 65% hits. AID 743200, 2013; in the data active means inhibition above about 25%
# LD9 cytotox = cytotoxicity in LD9 cells, cytotoxicity control for cell surface PrPc inhibitor project, cell-based, luminescence, high throughput. luminescence viability. 1,500 compounds, 29% hits. shares compounds with PrPC TRFRET. AID 743201, 2013. inhibition, % at 13.8 µM; in the data active means inhibition above about 9.5%
# Active calls of the source: *; . = no result given.
SMILES,Sa RN4220 lethal,Sa ugtP lethal,PrPC TRFRET,PfHsp40 rescue,DUSP3 inh,PrPC confirm,LD9 cytotox
CCOC(=O)c1sc(Nc2nc3c(OC)cccc3s2)cc1C,-6.9,-15.2,40.0*,1.4,-9.7,47.5*,-6.5
O=C(O)c1ccc(NC2=CC(=NS(=O)(=O)c3ccccc3)c3ccccc3C2=O)cc1,10.9,2.1,.,.,.,.,.
S=C(NCCSCc1ccc(Cl)c(Cl)c1)Nc1ccccc1,29.6,30.4,8.1,1.3,.,.,.
COc1ccc(OC)c(CC(=O)Nc2ccc3c(c2)c(=O)n(C)n3Cc2cccc(C(F)(F)F)c2)c1,.,.,82.0*,.,.,29.1*,3.7
S=c1[nH]nc(-c2ccccn2)n1N=Cc1ccccc1,7.4,13.1,.,.,.,.,.
O=C(NC(CO)(CO)CO)c1coc(=O)c(Br)c1,5.7,7.7,45.8*,-0.4,13.6,-4.5,-3.6
O=C(CCl)Nc1nc(-c2ccco2)c(-c2ccco2)s1,0.6,-7.1,43.8*,3.8,-6.7,31.9*,-4.7
Oc1c(Br)cc(Br)cc1Br,18.4,16.6,7.7,-2.1,.,.,.
Cc1cc(C(=O)OC2C(C)NS(=O)(=O)C3CC4C=C[C@]23O4)cc([N+](=O)[O-])c1 (stereo not given in full),4.8,1.2,.,.,.,.,.
N#CCC(=O)NN=Cc1c2ccccc2cc2ccccc12,1.0,4.0,.,.,.,.,.
O=C(Nc1nnc(-c2ccccc2Cl)o1)c1ccco1,8.8,-12.4,-3.6,0.7,2.4,.,.
CCOc1ccc(C=NNC(=O)c2c(C)n(C)c3ccc(OC)cc23)cc1,1.1,13.8,.,.,.,.,.
CCCCN1C(=N)N([C@@H](CN2CCC[C@H]2CN2C(N)=NC[C@@H]2Cc2ccccc2)C(C)C)C[C@H]1Cc1ccccc1,.,.,-0.4,2.8,.,.,.
O=C(Cc1ccccc1)Nc1cccc(NC(=O)c2cccs2)c1,8.9,-2.8,31.6*,19.3,12.0,16.9,-5.0
OC(CNCc1ccccc1)c1ccc(Cl)cc1 (stereo not given),0.9,-4.2,-2.6,0.6,.,.,.
COc1cc(OC)cc(C(=O)N[C@H](C(=O)Nc2nc(-c3cc(OC)ccc3OC)cs2)C(C)C)c1,-0.5,9.2,25.7*,0.2,29.7,30.1*,-8.3
COc1ccc(/C=C2/Sc3ccc(C(=O)N4CCc5ccccc5C4)cc3NC2=O)cc1,3.8,-7.6,3.5,47.5*,9.6,.,.
Cc1ccc(C)c(NC(=O)CSc2sc3c(O)cc(=O)[nH]c3c2C#N)c1,4.3,11.5,-0.4,0.4,15.8,.,.
Cc1cc(C(=O)Nc2ccc3c(c2)OCO3)no1,1.3,-0.7,10.5,-2.0,-11.3,.,.
N/C(=N\OC(=O)COc1ccc2ccccc2c1Br)c1cccnc1,-1.1,-7.9,47.4*,.,14.9,78.2*,2.6
Cc1ccc(C(=O)Nc2cc(S(=O)(=O)N3CCOCC3)ccc2N2CCCC2)cc1,.,.,46.0*,-0.7,.,49.6*,-8.2
Cc1csc(NC(=O)CSc2nc(C(C)C)nc3ccccc23)n1,5.0,11.7,83.9*,6.1,11.3,105.1*,-4.7
COc1ccc2c(c1)[nH]c1c(N3CCSCC3)ncnc12,5.1,-8.2,7.7,0.4,1.1,.,.
C(=NNC1=Nc2cccc3cccc1c23)c1ccccn1,11.0,9.4,.,.,.,.,.
O=C(COc1ccc(Cl)cc1Cl)NN=CCCc1ccccc1,1.3,10.2,.,.,.,.,.
SMILES,Sa RN4220 lethal,Sa ugtP lethal,PrPC TRFRET,PfHsp40 rescue,DUSP3 inh,PrPC confirm,LD9 cytotox
O=C(Nc1nc(-c2ccccn2)cs1)c1cccc(S(=O)(=O)N2CCOCC2)c1,.,.,24.6*,1.0,.,25.5*,11.0*
CCOc1ccc(CC(=O)NCc2ccc3c(c2)cc(C)n3C)cc1,-12.3,-3.3,55.0*,1.6,-7.0,-1.7,-9.1
COc1cccc(OCc2cc(C(=O)N(C)Cc3nc4ccccc4[nH]3)no2)c1,0.8,2.4,28.5*,2.4,51.3*,39.1*,2.1
Brc1ccc(-c2nn3c(-c4ccco4)nnc3s2)o1,20.2,-22.0,61.8*,-1.0,17.7,75.7*,-3.3
CCc1cc2c(=O)c(-c3ccc4c(c3)OCO4)coc2c(CN(C)C)c1O,5.0,8.4,86.4*,-0.6,.,95.4*,-5.3
C#CCNC(=O)C1=CC(c2ccc3c(c2)OCO3)CC(OCc2ccc(CO)cc2)O1 (stereo not given),3.4,-3.2,.,.,.,.,.
CC1=NN(c2ccccc2)C(=O)C1=Cc1ccc(Oc2ccc([N+](=O)[O-])cc2[N+](=O)[O-])cc1,10.1,-10.3,.,.,.,.,.
NC(=O)c1cc(NC(=O)c2ccc(NS(=O)(=O)c3cccs3)cc2)cc(C(N)=O)c1,3.8,-4.3,32.6*,-0.5,23.1,34.6*,3.7
CCOC(=O)[C@]12Cc3cc(OC)ccc3C1N(Cc1ccccc1)C(=O)c1cc(F)c(F)cc12 (stereo not given in full),-10.4,-13.6,.,.,.,.,.
S=C1NC2=C(C(c3ccc(Br)cc3)N1)N1CCC2CC1 (stereo not given),-0.1,-3.7,26.4*,-1.1,17.3,25.3*,-0.4
O=C1c2cccc3cccc(c23)C(=O)N1CC1CCN(CC(O)COc2ccc3ccccc3c2)CC1 (stereo not given),58.7,14.2,-20.7,-0.9,.,.,.
O=C(Nc1ccc(OCc2ccccc2)cc1)c1cccs1,7.0,9.2,25.4*,-0.4,42.1,15.6,2.0
Cc1ccc2nc(Br)c3c(c2c1)OC(CBr)C3 (stereo not given),11.4,-3.8,28.6*,0.8,-3.2,43.4*,-3.7
CCCCC[n+]1cccc2c3ccccc3ccc21,.,.,-13.6,0.5,10.8,.,.
C#CCOCCOCCOCCNc1nc(N2CCN(C(=O)C(CCCCN)n3cc(C(N)CC(N)=O)nn3)CC2)nc(N2CCN(C(=O)C(C(C)O)n3cc(C(N)CCCCN)nn3)CC2)n1 (stereo not given),8.2,1.2,.,.,.,.,.
Cc1ccc(S(=O)(=O)c2cccc(S(=O)(=O)N3CCCC3)c2)cc1S(=O)(=O)N1CCCC1,5.0,5.4,34.3*,0.3,8.4,29.9*,9.2
CCC1(CC)Cc2ccccc2-c2[nH]c(=S)[nH]c(=O)c21,-3.3,5.0,79.4*,0.3,.,100.2*,-1.9
Cc1cccc(N2C(=O)N3C(c4ccc(Br)cc4)C4C(=O)N(C(C)(C)C)C(=O)C4[C@]3(Cc3ccc(Cl)cc3)C2=O)c1 (stereo not given in full),5.3,3.1,.,.,.,.,.
CCc1ccc(-c2ccc(SCC(=O)NC3CCCC3)nn2)cc1,.,.,5.3,.,.,.,.
O=C(Nc1ccc2c(c1)OCO2)c1cc(-c2ccc(O)cc2)on1,1.1,-7.0,32.0*,0.9,5.8,17.6,4.9
O=C(O)c1ccc(CN2C[C@@H](CO)O[C@@H](n3cnc4c(Nc5ccccc5)ncnc43)C2)cc1,.,.,-2.4,.,.,.,.
NC(=O)C1CCN(C(=O)c2cc(-c3ccc(Cl)cc3)nc3ccccc23)CC1,-0.7,4.3,-10.2,-1.0,.,.,.
O=C(CCc1ccccc1)Nc1cccc(NC(=O)CCc2ccccc2)c1,1.0,1.5,25.5*,0.1,18.6,11.4,-3.7
